mHTT-CaM PPI inh – disrupts binding of mutant huntingtin to calmodulin; P42858; AlphaScreen His-mHTT/GST-CaM binding, luminescence; AID 1671202; inhibition, % at 15 µM; 190,000 tested, 3.6% active
Pf apPOL inh – Pf-apPOL DNA polymerase inhibition | AID 1794808 | inhibition, % at 10 µM | 210,000 tested, 0.25% active | Recombinant Pf-apPOL, molecular beacon fluorescence, 1.5 h
Hits are given with their value; 0 = inactive; - = no result shown. Shown are actives, neighbours in structure and some others; about 3.6% of the full set was active somewhere. Cut-off read from the data, not from the text of the source: active = inhibition above about 50%; inactive = the rest.

SMILES	mHTT-CaM PPI inh	Pf apPOL inh
O=C(CC1CCN(C(=O)C2CCCCC2)CC1)NCCc1c[nH]c2ccc(Cl)cc12	100.0	0
COc1ccc(C2=N/C(=C\c3ccc(F)cc3)C(=O)N2c2cccc(F)c2)cc1	0	0
CCCC(=O)N(c1ccccc1)C1CC(C)Nc2ccccc21 (centres undefined)	54	0
Nc1ccc2nc(C(F)(F)F)[nH]c2c1	0	-
Cc1nn(Cc2ccc(C(=O)n3ccnc3C)o2)c(C)c1Br	0	0
COc1ccc(CCNc2oc(COc3ccccc3C)nc2C#N)cc1	52.0	0
NC(=O)c1ccc2c(c1)n(Cc1cccc(F)c1)c(=O)c1ccnn12	0	0
Cc1ccc(C(=O)n2nc(C)c(Sc3ccccc3[N+](=O)[O-])c2C)cc1	0	0
CCn1c(C(=O)N2CCN(Cc3ccccc3)CC2)cc2sccc21	57	0
CCC(=O)NCc1nc2c(n1CC)CN(C(=O)c1cccc(F)c1)CC2	0	0
CC1CCC(C(C)C)C(OCC(O)CN2CCN(Cc3ccccc3)CC2)C1 (centres undefined)	0	0
CCn1c(CCNC(=O)c2cccc(N(C)C)c2)nc2c(C)cccc2c1=O	58.7	0
CCN1CCc2c(sc(NC(=O)c3ccnn3C)c2C(N)=O)C1	0	0
O=C1NC(=O)[C@H]2[C@@H]1[C@@H](C(=O)c1ccccc1)N1c3ccccc3C=C[C@H]21	58	-
Oc1ccccc1-c1cc(-c2ccccc2)n[nH]1	0	0
O=C(CSc1n[nH]c(-c2ccncc2)n1)c1ccc(F)cc1	0	0
COCCN=C1Nc2ccccc2NC12CCCN(S(=O)(=O)c1cccs1)C2 (centres undefined)	0	0
Cc1ccc(CNC(=O)C2CCN(c3ccc(N4CCCCC4)nn3)CC2)cc1	0	0
Cc1ccc([C@H]2C[C@@H](O)[C@H](n3cc(C4CC4)nn3)CN2Cc2cccs2)cc1	0	0
CN(C)CCNC(=O)c1ccc(S(=O)(=O)N2CCCC2)cc1	0	54.9
O=C(C1CCC1)N1CCCC(c2ccnc(-c3ccc(F)cc3)n2)C1 (centres undefined)	0	0
Cc1nc(C(=O)NCCc2ccc(Cl)cc2)c(C)n1C1CCN(S(C)(=O)=O)CC1	61	0
O=C(COc1ccccc1F)Nc1nnc(COc2cccc3ccccc23)o1	55.6	0
CCOc1ccc(N2CC(c3nnc(NC(=O)Cc4ccccc4C)o3)CC2=O)cc1 (centres undefined)	0	0
Cc1ccccc1CC(=O)Nc1ccc2c(N3CCOCC3)ncnc2c1	0	0
SMILES	mHTT-CaM PPI inh	Pf apPOL inh
Cc1nc2c(C(=O)NCc3ccccc3Cl)c[nH]n2c(=O)c1Cl	0	0
CN(C)c1nc2cc(C(=O)N3CCCC3)sc2n1-c1ccccc1	50.1	0
Oc1nc(Nc2ccccc2)sc1C=C1C=Nc2ccccc21	69	0
COc1ccccc1NC(=O)N1CCc2c(c(COCc3ccccc3)nn2C)C1	0	0
N#CC(=CNc1ccc2c(c1)OCCO2)C(=O)c1cccc(C(F)(F)F)c1	-	0
CN(C)c1ccc(C2CC(c3ccccc3)=NN2C(=O)c2ccc(F)cc2)cc1 (centres undefined)	0	0
Cc1ccc(CN2C(=O)NC3(CCN(C(=O)Cc4ccc(Cl)cc4)CC3)C2=O)cc1	0	0
O=C(NCCN1CCOCC1)C1CCN(c2ncnc3c2nc2n3CCCCC2)CC1	0	0
O=C(Cc1csc(NC(=O)c2ccc[nH]c2=O)n1)NCc1cccs1	64	0
Cc1nc(NS(=O)(=O)c2ccccc2)sc1C(=O)NCc1ccco1	0	0
COCCc1nnc(NC(=O)CCCS(=O)(=O)c2ccc(Cl)cc2)o1	0	0
O=C(CSc1nnc(-c2ccccc2)c(-c2ccccc2)n1)N1CCCCC1	0	0
CN(C)c1cccc(C(=O)N2CCC(CCOc3ccccc3)CC2)c1	86.2	0
COc1ccc(-n2nc(C(=O)Nc3cc(OC)ccc3OC)c3ccccc3c2=O)cc1	0	0
CC(=O)Nc1ccc(S(=O)(=O)Nc2ccc3c(c2)OC(C)(C)O3)cc1	0	0
Oc1ccccc1-c1cc(-c2ccc(Br)cc2)n[nH]1	0	0
Cn1c(=O)c2c(SCC(=O)NCC3CCCO3)nc(C3CC3)nc2n(C)c1=O (centres undefined)	0	0
CN(CC12CCCC1N(C)C(=O)CC2)C(=O)NC1CCCC1 (centres undefined)	0	0
O=C(Cc1cccs1)N1CCCC1c1nc(-c2cccc(Cl)c2)no1 (centres undefined)	0	0
COc1ccc(CC(=O)Nc2nnc(C3CC(=O)N(c4ccccc4)C3)o2)cc1 (centres undefined)	92	0
COc1ccc(NC(c2ccccc2)c2ccncc2)cc1 (centres undefined)	0	0
Cc1cc(/C=C2\NC(=O)NC2=O)c(C)n1-c1cccc(I)c1	91	0
Cc1ccc(N=Cc2cc3ccccc3[nH]c2=O)cc1	57.0	0
CN(C)Cc1c(O)ccc2c1OC(=Cc1cc(Br)cc3c1OCOC3)C2=O	0	0
Cc1ccccc1OCc1ccc(-c2nc(C#N)c(NCc3cccnc3)o2)o1	54.0	0
SMILES	mHTT-CaM PPI inh	Pf apPOL inh
O=C(Nc1ccc(Br)cc1)c1ccc(F)c(S(=O)(=O)NC2CCCC2)c1	0	0
Oc1ccccc1-c1cc(-c2ccccc2)no1	0	0
CCNC(=O)Nc1ccccc1N1CCCN(Cc2ccccc2Cl)C1=O	0	0
COc1ccc(OC)c(Nc2nc(CC(=O)NCCc3c[nH]c4ccccc34)cs2)c1	53.4	0
Cc1cc2c(cc(C(=O)NCc3ccccn3)n2CC(C)C)s1	70	0
CCSc1n[nH]c2nc3ccccc3n12	0	0
CC(O)(CNC(=O)NCc1cccs1)C1CC1 (centres undefined)	0	0
COc1cc(/C=C2\Cc3ccccc3C2=O)cc(OC)c1OC	0	0
CCOc1cccc2cc(C(N)=O)c(=NCc3ccccc3)oc12	0	0
COc1cc(CN2CCCCCC2)cc(I)c1O	0	0
NS(=O)(=O)c1ccc2c(c1)C1C=CCC1C(c1ccc([N+](=O)[O-])cc1)N2 (centres undefined)	92	0
CCOC(CNC(=O)C(Cc1ccccc1)NC(C)=O)OCC (centres undefined)	-	0
CCOc1ccc(C2C=C(c3ccc(CC)cc3)Nc3nnnn32)cc1OC (centres undefined)	0	0
Cc1ccccc1OCC1CNC(=O)O1 (centres undefined)	0	0

Assay outcomes as filed in PubChem.
